In the library only some 0.91% were active in any assay of this set; here they are far more common.
APE1 inh-1 = APE1 (human) endonuclease inhibition; P27695; recombinant APE1, TAMRA/BHQ-2 abasic DNA cleavage fluorescence; Potency, µM (highest dose often 65.8 µM), for the others: at the highest dose activity change, negative = inhibition, most hits filed as inhibitors; 350,000 compounds, 0.35% hits; AID 2517;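 also: plate controls were vehicle for no effect and reference inhibitor for full effect; nearly all actives have a fitted effect of over 55% in size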
Target sequence (P27695 whole entry, looked up): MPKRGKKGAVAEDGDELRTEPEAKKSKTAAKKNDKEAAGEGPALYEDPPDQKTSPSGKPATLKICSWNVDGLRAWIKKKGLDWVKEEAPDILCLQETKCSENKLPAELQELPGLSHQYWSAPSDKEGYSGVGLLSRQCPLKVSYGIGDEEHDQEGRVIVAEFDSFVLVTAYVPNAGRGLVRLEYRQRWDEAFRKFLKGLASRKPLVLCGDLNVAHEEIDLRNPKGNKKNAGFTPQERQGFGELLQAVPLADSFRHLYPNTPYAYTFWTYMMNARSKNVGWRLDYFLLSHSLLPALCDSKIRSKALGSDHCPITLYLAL
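APE1 at 0.75 nM preincubated 15 min at room temperature with compound. Reaction then started with 50 nM double-stranded THF-abasic substrate labelled with TAMRA/BHQ-2, and 525/598 nm fluorescence read kinetically. Activity taken as third-minus-first read difference, normalized to DMSO and NSC13755 controls.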
BLM helicase inh = blocks DNA unwinding by human BLM helicase | P54132 | recombinant BLM DNA unwinding, fluorescence dequenching | Potency, µM (series often up to 56.1 µM), for the others: at the highest dose activity change, negative = inhibition, usual class: inhibitors | 350,000 compounds, 0.2% hits | AID 2528;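 also: plate controls were vehicle for no effect and no enzyme for full effect; nearly all actives have a fitted effect of over 35% in size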
TR SRC2 fluor cs = alters Texas Red total fluorescence, flagging assay interference; TRb/SRC2 Texas Red total fluorescence interference; Potency, µM (top dose mostly 106 µM), for inactives: top-dose fluorescence change, negative = quenching; 280,000 compounds, 0.29% hits; AID 1479; active = well fitted curve in either direction with a large enough effect; inconclusive = small, poorly fitted or top-dose-only effect
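Flags fluorescent or light-absorbing compounds by total fluorescence, S + 2P, at 555 nm excitation and 632 nm emission. Mixture: 20 nM Texas Red SRC2 peptide, 0.6 uM human TRb LBD, 1 uM T3, 5% DMSO; compound exposure 5 h at ambient temperature.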
TRb SRC2 PPI = inhibitors of human thyroid hormone receptor beta-SRC2 interaction; TRbeta-SRC2 peptide binding, fluorescence polarization; receptor liganded with 1 µM T3; Potency, µM (highest dose often 106 µM), without a hit: top-dose activity change, negative = inhibition, hits mostly inhibitors; 280,000 compounds, 0.065% hits;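 also: plate controls were bound peptide for no effect and peptide without receptor for full effect; nearly all actives have a fitted effect of over 50% in size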
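Quantitative HTS by FP: 0.6 uM TRb LBD, 20 nM labeled SRC2 20-mer, 1 uM T3, 5% DMSO; 5 hr ambient incubation; % activity per concentration and potencies from concentration series.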
RECQ1 inh-1 = RECQ1 (human) helicase inhibition | P46063 | RECQ1 DNA unwinding, red fluorescence kinetic read | Potency, µM (doses to about 57.3 µM), for inactives: top-dose activity, negative = inhibition, usual class: inhibitors | 240,000 compounds, 0.54% hits | AID 2549;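 also: plate controls were vehicle for no effect and no enzyme for full effect; nearly all actives have a fitted effect of over 30% in size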
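RECQ1T1 50 nM; forked duplex (20 bp + 30-nt ss tails) 200 nM, ATP 2 mM final; pH 8.0, 2 mM MgCl2, 2.5 ug/ml poly(dI-dC); 15 min compound preincubation; discontinuous kinetic read over 2 h at RT.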
WRN inhibitor = blocks human WRN helicase | WRN helicase unwinding, fluorescent forked duplex, kinetic | Potency, µM (top dose mostly 114 µM), for the others: at the highest dose activity change, negative = inhibition, hits mostly inhibitors | 360,000 compounds, 0.46% hits | AID 651768; also: nearly all actives have a fitted effect of over 55% in size
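Kinetic fluorescence helicase assay: unwinding of a quenched forked DNA duplex (100 nM final) with 2 mM ATP final raises red fluorescence (525/598 nm). Compounds sat 15 min at room temperature with 20 nM WRN beforehand.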
DNA dye displace = counter-screen for APE1 inhibitors: DNA dye displacement | shares compounds with APE1 inh-1 | DNA fluorescent dye displacement counterscreen, fluorescence | AID 2564 | 480 compounds, 7% hits | Potency, µM (titrated, usually from 28.5 µM), without a hit: at the top dose activity change, negative = inhibition, most hits filed as inhibitors;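 also: loss of thiazole orange fluorescence as the dye is displaced from duplex DNA; 0% = ThO with dsDNA and no compound and -100% = ThO without dsDNA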
Endo IV inh = counter-screen for APE1 inhibitors: inhibitors of E. coli endonuclease IV; shares compounds with APE1 inh-1; AID 2565; 560 compounds, 4% hits; Potency, µM (highest dose often 27.1 µM), without a hit: at the top dose activity change, negative = inhibition, most hits filed as inhibitors; E. coli Endo IV, fluorogenic AP-site DNA cleavage;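 also: plate controls were uninhibited enzyme wells for no effect and no enzyme buffer wells for full effect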
APE1 inh-2 = confirmation of inhibitors of human APE1 endonuclease. shares compounds with APE1 inh-1. purified APE1, fluorogenic abasic-site DNA cleavage. Potency, µM (series often up to 57.1 µM), for the others: top-dose activity change, negative = inhibition, hits mostly inhibitors. 750 compounds, 44% hits; also: nearly all actives have a fitted effect of over 30% in size
APE1 FP inh = displaces DNA from human APE1 in FP assay; shares compounds with APE1 inh-1; APE1 binding to TAMRA-labelled double-stranded DNA, fluorescence polarization displacement; Potency, µM (titrated, usually from 28.5 µM), without a hit: at the highest dose activity, negative = inhibition, hits mostly inhibitors; 480 compounds, 7% hits; AID 2573
RECQ1 inh conf = confirmation of human RECQ1 helicase inhibitors. shares compounds with RECQ1 inh-1. RECQ1 helicase DNA unwinding, fluorescence. Potency, µM (doses to about 229 µM), inactives show at the highest dose activity change, negative = inhibition, hits mostly inhibitors. 610 compounds, 28% hits; also: nearly all actives have a fitted effect of over 45% in size
RECQ1 ADP FP = ADP displacement flagged in RECQ1 inhibitor counter-screen | shares compounds with RECQ1 inh-1 | ADP fluorescence polarization displacement counterscreen | Potency, µM (doses to about 228 µM), without a hit: at the highest dose activity change, negative = inhibition, most hits filed as inhibitors | 530 compounds, 27% hits | AID 2711; also: nearly all actives have a fitted effect of over 45% in size
RECQ1 inh-2 = RECQ1 helicase inhibition confirmed, round 2 | shares compounds with RECQ1 inh-1 | recombinant RECQ1 DNA unwinding, red fluorescence | Potency, µM (series often up to 119 µM), for the others: top-dose activity, negative = inhibition, usual class: inhibitors | 1,100 compounds, 15% hits; also: nearly all actives have a fitted effect of over 50% in size
Active calls of the source: *; i = inactive; ? = inconclusive; · = no result shown; [ ] = dose if it differs, or a comment. Unless noted, calls follow the shape of the dose curve; as a rule, active = well fitted curve in the direction sought with a large enough effect; inconclusive = small, poorly fitted or top-dose-only effect, or another doubt; inactive = no such curve, though single readings can be large; an effect the other way counts as inactive or inconclusive. Unless noted, % is scaled to controls: 0 for no effect and ±100 for the full control effect; potency is read from the fitted curve at half-maximal effect.

SMILES	APE1 inh-1	BLM helicase inh	TR SRC2 fluor cs	TRb SRC2 PPI	RECQ1 inh-1	WRN inhibitor	DNA dye displace	Endo IV inh	APE1 inh-2	APE1 FP inh	RECQ1 inh-2	others
c1cc2c3c(cccc3c1)C(N1CCCCCC1)=N2	-5.4%	54.0%	3.9%	8.0%	5.6%	7.2%	·	·	·	·	·
C=CCn1c(SCC(=O)c2ccc(O)c(O)c2)nnc1-c1cccnc1	1.58µM*	?	-1.8%	1.5%	8.91µM*	39.8µM*	-5.2%	136.0%	2.51µM*	-22.9%	3.55µM*
NCCc1ccc(O)c(O)c1	0.562µM*	-9.6%	-1.9%	7.1%	14.1µM*	5.8%	-2.6%[57.1 µM]	110.2%[57.1 µM]	?	?	·	RECQ1 inh conf=?;RECQ1 ADP FP=89.1µM*
O=C(CSc1nccc(=O)[nH]1)N1N=C2/C(=C/c3ccco3)CCCC2C1c1ccco1 (stereo unspecified)	12.6µM*	4.5%	-14.0%	-10.7%	15.8µM*	?	-4.7%	2.4%	8.91µM*	-28.0%	?	RECQ1 inh conf=?;RECQ1 ADP FP=?
COCCOC(=O)c1[nH]c2c(c1C)C(=O)CC(c1ccco1)C2 (stereo unspecified)	17.8µM*	?	-4.2%	3.9%	35.5µM*	?	-8.6%	3.7%	7.94µM*	-29.5%	?
C=CCn1c(SCC(=O)N2c3ccccc3Sc3ccccc32)nnc1-c1ccco1	-0.6%	-7.1%	-5.6%	0.1%	-1.8%	-3.4%	·	·	·	·	·	RECQ1 inh conf=-9.6%;RECQ1 ADP FP=10.8%
Cc1c(C(=O)OCc2ccccc2)[nH]c2c1C(=O)CC(c1ccco1)C2 (stereo unspecified)	25.1µM*	-23.9%	-6.8%	-1.1%	31.6µM*	50.1µM*	6.0%	3.1%	14.1µM*	-39.6%	?
O=C1SC(SCc2ccccc2)=N/C1=C\c1ccco1	?	-5.2%	-2.6%	1.5%	?	50.1µM*	?	-10.4%	?	4.8%	?
COC(=O)C/C=C\[C@@H](C)[C@@H](/C=N\OC[C@@H]1O[C@H](c2ccccc2)C=C[C@@H]1Oc1ccc(OC)cc1)OC	-5.1%[12.4 µM]	-5.7%[12.4 µM]	2.0%[11.2 µM]	0.8%[11.2 µM]	-3.0%[11.5 µM]	·	·	·	·	·	·
CCCCCCCCCc1ccccc1	·	·	-2.4%[201 µM]	7.4%[201 µM]	·	·	·	·	·	·	·
